Results reported in paper PMC4336329 (PLoS ONE, 2015).
Screen size: about 310,000 compounds; about 14,000 (4.5%) showed an effect of 50% or more. The effect is printed as a negative number. The full list was thinned out, with strong results kept by preference.

Target: human ether-à-go-go-related gene (hERG) potassium channel (human, UniProt Q12809)
Test: primary screen, population patch clamp on CHO cells stably expressing hERG; higher = less effect of the substance
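Note: peak tail current of the secondary pulse compared with the same well before compound.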

Sequence of human ether-à-go-go-related gene (hERG) potassium channel (Q12809 whole entry, looked up): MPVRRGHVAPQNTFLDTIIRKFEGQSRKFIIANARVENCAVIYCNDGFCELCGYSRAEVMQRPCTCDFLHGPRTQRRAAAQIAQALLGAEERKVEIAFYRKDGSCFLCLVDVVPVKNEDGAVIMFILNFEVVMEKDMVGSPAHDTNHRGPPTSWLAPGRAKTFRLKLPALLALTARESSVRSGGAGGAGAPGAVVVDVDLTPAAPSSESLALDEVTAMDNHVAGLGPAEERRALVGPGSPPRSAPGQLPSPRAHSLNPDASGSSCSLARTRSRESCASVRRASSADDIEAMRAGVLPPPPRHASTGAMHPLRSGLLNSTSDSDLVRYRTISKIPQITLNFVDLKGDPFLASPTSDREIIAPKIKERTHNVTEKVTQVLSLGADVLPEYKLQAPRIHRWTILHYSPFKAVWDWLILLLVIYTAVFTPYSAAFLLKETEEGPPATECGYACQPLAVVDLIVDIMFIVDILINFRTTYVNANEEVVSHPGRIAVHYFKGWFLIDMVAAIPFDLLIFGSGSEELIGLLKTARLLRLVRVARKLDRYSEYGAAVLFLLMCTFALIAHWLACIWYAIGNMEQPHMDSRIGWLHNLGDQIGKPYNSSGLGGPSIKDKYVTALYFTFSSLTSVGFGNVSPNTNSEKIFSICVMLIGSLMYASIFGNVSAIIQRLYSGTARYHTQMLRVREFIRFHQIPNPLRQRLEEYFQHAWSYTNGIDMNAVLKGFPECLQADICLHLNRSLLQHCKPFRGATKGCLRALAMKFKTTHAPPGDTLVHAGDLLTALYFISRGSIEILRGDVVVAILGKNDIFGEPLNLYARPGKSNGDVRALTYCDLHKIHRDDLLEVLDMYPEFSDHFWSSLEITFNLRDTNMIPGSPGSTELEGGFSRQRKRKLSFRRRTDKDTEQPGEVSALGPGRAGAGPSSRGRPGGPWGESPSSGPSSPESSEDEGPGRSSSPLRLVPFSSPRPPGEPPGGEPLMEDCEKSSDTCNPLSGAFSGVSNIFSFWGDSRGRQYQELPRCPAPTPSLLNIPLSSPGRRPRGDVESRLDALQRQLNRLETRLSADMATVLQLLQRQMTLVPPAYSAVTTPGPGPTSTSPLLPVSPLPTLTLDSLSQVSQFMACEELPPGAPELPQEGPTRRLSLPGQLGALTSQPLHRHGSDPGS

Row | SMILES | hERG current change (%, negative = inhibition) at 10uM [%]
1 | COc1ccc(CCNC(=O)C/C(C)=N/NC(=O)C23CC4CC(CC(C4)C2)C3)cc1OC | 11.7
2 | CCCc1cc(=O)oc2cc(OC(C)C(=O)NCCCn3ccnc3)ccc12 (centres unmarked) | -42.1
3 | COc1ccc(-c2nnc3ccc(SCC(=O)NCc4ccco4)nn23)cc1OC | -28.3
4 | N#CCSc1nnc(COc2ccc3ccccc3c2)o1 | -5.89
5 | COc1ccc(C2C3=C(CC(C)(C)CC3=O)Oc3ncn(CCCn4ccnc4)c(=N)c32)cc1 (centres unmarked) | -16.6
6 | Cc1ccc(S(=O)(=O)N2CCC(C(=O)NC3CC3)CC2)cc1 | -5.59
7 | CCOCCCNC(=S)N1C2CCC1CC(NC(=O)Nc1ccc(C(=O)OCC)cc1)C2 (centres unmarked) | 13.7
8 | O=C(COC(=O)CNC(=O)c1ccccc1F)NCC(F)(F)F | 9.36
9 | O=C(NCCCn1ccnc1)C1CCCN(S(=O)(=O)c2cc(Cl)ccc2Cl)C1 (centres unmarked) | -60.3
10 | CCn1c(SCC(=O)Nc2nc(C)c(C)s2)nnc1-c1cccnc1 | -26.2
11 | Cc1cnc(C(=O)NCCc2ccc(Cl)cc2)cn1 | -15.8
12 | O=[N+]([O-])c1ccc(C(=Nc2cccc3ccccc23)N2CCOCC2)cc1 | -63.5
13 | CC(C)OC(=O)c1c2c(n3ccccc13)C(=O)c1ccccc1C2=O | 5.73
14 | CCN(CC)CCNc1ncnc2c1sc1nc(N3CCOCC3)c3c(c12)CC(C)(C)SC3 | -71.1
15 | CSCC[C@H](NC(=O)c1cccs1)C(=O)N1CCC2(CC1)NCCc1[nH]cnc12 | 10.2
16 | COc1ccc(Nc2nc(-c3cc4cccc(OC)c4oc3=O)cs2)cc1 | 11.6
17 | Cc1cc2nccc(-c3ccccn3)n2n1 | 28.3
18 | COc1ccc(C2C(C(=O)N3CCCC3)c3cc(OC)c(OC)cc3C(=O)N2C)cc1OC (centres unmarked) | 0.414
19 | NC(=O)CN1CCN(Cc2ccc3c(c2)OCO3)CC1 | 30.6
20 | COCCn1nnnc1CN(CCc1ccccc1)Cc1cc2cc(OC)ccc2[nH]c1=O | -47.8
21 | COc1ccccc1NS(=O)(=O)c1cc(C(=O)NCC2CCCO2)ccc1C (centres unmarked) | -36.8
22 | O=C(Nc1ccc(Cc2ccc(NC(=O)C3CC3)c(O)c2)cc1O)C1CC1 | 8.31
23 | CC(C)c1ccc(S(=O)(=O)N2CCN(C(=O)C3CCCC3)CC2)cc1 | 2.78

Row | SMILES | hERG current change (%, negative = inhibition) at 10uM [%]
24 | CC(=O)NCCC(=O)N1CCCC(C(=O)c2ccc3c4c(cccc24)CC3)C1 (centres unmarked) | -18.5
25 | COC(=O)C1=C(c2c(C)noc2C)C[C@@H]2CC[C@H]1N2C(=O)NCc1ccco1 | 19
26 | CCCCN(CC)CCCNC(=S)Nc1ccc2nc(N3CCN(C)CC3)cc(C)c2c1 | 5.19
27 | C=CCNC(=S)N1CCN(c2ccc([N+](=O)[O-])cc2)CC1 | -63.6
28 | COc1cccc(C(=O)C2CCCN(Cc3ccccn3)C2)c1 (centres unmarked) | -26
29 | Cc1cccc(Cn2c(SCCN3CCCCC3)nc3c2c(=O)[nH]c(=O)n3C)c1 | -79.1
30 | Cc1ccc(C(=O)NNC(=O)c2ccc(-n3cncn3)c([N+](=O)[O-])c2)cc1 | 12.2
31 | CCN1CCN(C(=O)c2ccc(COc3ccc(Cl)cc3)o2)CC1 | -52.5
32 | Cc1cc(C)c(NC(=O)CCCOC(=O)C2=COCCO2)c(C)c1 | 16.1
33 | Cc1cc(C)c2sc(N(CCCN(C)C)C(=O)c3ccc(S(=O)(=O)N(C)Cc4ccccc4)cc3)nc2c1.Cl | -13.5
34 | Cc1ccc(C)c(NC(=S)N2CCC(NC(=O)c3cccc(F)c3)CC2)c1 | 1.08
35 | COc1ccc(C2C(C(=O)N3CCN(c4ccccn4)CC3)CCC(=O)N2c2ccc(OC)cc2)cc1 (centres unmarked) | -47.3
36 | CC1CCCN(C(=O)C(=O)Nc2ccc3nc4n(c(=O)c3c2)CCCCC4)C1 (centres unmarked) | -17.8
37 | O=S(=O)(c1cccc(-c2nnc(SC(F)F)n2-c2ccccc2)c1)N1CCCCC1 | -30.3
38 | Cc1ccc(S(=O)(=O)N2CCN(C(=O)c3ccc(Br)o3)CC2)c(C)c1 | -55
39 | CCc1ccc(CN2CCC(Oc3ccc(C(=O)N4CCCC4)cc3)CC2)cc1 | -81.3
40 | CCOc1ccc(Nc2c3c(nc4ncnn24)CC(C)CC3)cc1 (centres unmarked) | -53.9
41 | CCOc1ccc(NS(=O)(=O)c2ccc(C(=O)N3CCN(C(C)=O)CC3)cc2)cc1 | 26.6
42 | CCCCn1c(N)c(N(CCOC)C(=O)COC(=O)c2cc(CC)c(C)s2)c(=O)[nH]c1=O | 22
43 | Cc1cccc(C)c1OCC(O)CN1CCC(CN2C(=O)c3cccc4cccc(c34)C2=O)CC1.Cl (centres unmarked) | -76.2
44 | CC1CCC(C(C)C)C(OC(=O)COC(=O)c2ccccc2N)C1 (centres unmarked) | 9.64
45 | Cc1ccc(NC(=O)CCN2CCN(C)CC2)cc1.Cl | 10.6
46 | COc1cc(OC)cc(C(=O)OCC(=O)NCc2ccc3c(c2)OCO3)c1 | 12.9

Row | SMILES | hERG current change (%, negative = inhibition) at 10uM [%]
47 | CN(Cc1ccccc1)C(=O)c1ccc(Cl)c([N+](=O)[O-])c1 | -53.5
48 | O=S(=O)(c1ccc(Cl)cc1)N1CCN(c2ccccn2)CC1 | -4.62
49 | Cl.Oc1ccc(Nc2ncnc3c2oc2ccccc23)cc1 | -4.8
50 | Nc1cccnc1S(=O)(=O)c1ccccc1 | 13.8
51 | Cc1cccc(NC(=S)Nc2cccc3ccccc23)c1 | 15.9
52 | Cc1nc2ccccc2c(=O)n1CCN1CCOCC1 | 4.18
53 | O=C(NCC1CCCCC1)c1cc(S(=O)(=O)N2CCCCC2)ccc1N1CCOCC1 | -7.89
54 | Cc1ccc(NC(=O)c2sc3ccccc3c2Cl)nc1 | 8.87
55 | CCN1CCN(c2ccc(S(=O)(=O)N3CCOCC3)cc2NC(=O)CCC(C)C)CC1 | -26.3
56 | C=CCNC(=O)c1oc2ccc(S(=O)(=O)N3CCC4(CC3)OCCO4)cc2c1C | 0.761
57 | COc1ccc(C(=O)C2CCCN(Cc3c(C)[nH]c4ccccc34)C2)c(OC)c1 (centres unmarked) | -70.1
58 | COc1ccc(C)cc1NC(=O)C(=O)N/N=C(\C)CC(=O)Nc1cccnc1 | 2.77
59 | CC(C)(C)NCC(O)COc1ccccc1C(=O)CCc1ccccc1.Cl (centres unmarked) | -69.9
60 | CSc1nc(C)c2c(n1)N(c1ccc(O)cc1)CC2 | 4.88
61 | Cc1ccc(NC(=O)c2ccc(C)c(S(=O)(=O)N3CCOCC3)c2)nc1 | -6.9
62 | Cc1ccc(N2CC(C(=O)NCc3n[nH]c(=O)c4ccccc34)CC2=O)cc1 (centres unmarked) | -23.8
63 | CCOC(=O)C1(CC2CC2)CCN(Cc2cn(C)c3ccccc23)CC1 | -31
64 | CN1CCN(c2ccc(C(=O)NC3CCCCC3)cc2[N+](=O)[O-])CC1 | -9.83
65 | O=C(NCCO)/C(=C\c1cccc([N+](=O)[O-])c1)NC(=O)c1ccco1 | 6.73
66 | Cc1ccc(NCc2nnc(SCC(=O)Nc3ccccc3)n2CC2CCCO2)c(C)c1 (centres unmarked) | -0.0882
67 | C[C@H]1C=C(C(=O)N2CCN(Cc3ccc4c(c3)OCO4)CC2)O[C@@H](OCc2ccc(CO)cc2)C1 | -70.7
68 | COCCNC(=O)CN(c1ccc(C)cc1)S(=O)(=O)c1ccccc1 | 9.01
69 | CC(=O)N1CCN(C(=O)c2ccc(-n3c(C)ccc3C)cc2)CC1 | -1.54

Row | SMILES | hERG current change (%, negative = inhibition) at 10uM [%]
70 | CC(C)Oc1ccc(S(=O)(=O)N2CCCCC2)cc1NC(=O)C1CSC2(C)CCC(=O)N12 (centres unmarked) | -20.9
71 | Cc1cc(OC(C)C(=O)NCCCn2ccnc2)c2c(C)cc(=O)oc2c1 (centres unmarked) | -15.4
72 | COc1ccc(Cn2c(=O)[nH]c3cc(C(=O)NC4CCN(Cc5ccccc5)CC4)ccc32)cc1 | -3.88
73 | CCOC(=O)c1c(NC(=O)Cc2ccccc2)sc2c1CC(C)(C)NC2(C)C | -52
74 | NC(=O)c1cc(Cc2ccccc2)sc1NC(=O)c1ccco1 | -13.6
75 | Oc1c(/C=C/C=C/C=Nc2ccccc2)sc(=S)n1Cc1ccccc1 | -5.14
76 | O=C(Nc1ccccc1-c1nnn(CC(=O)N2CCc3ccccc3C2)n1)C1CCC1 | -52.8
77 | Cc1ccccc1S(=O)(=O)Cc1ccc(C(=O)NCCN2CCCCC2C)o1 (centres unmarked) | -39.3
78 | COc1ccc(C(=O)NCC(=O)N2CCN(C(=O)c3ccco3)CC2)cc1 | -13.7
79 | N/C(=N\[N+](=O)[O-])N1CCN(C(=O)c2ccccc2)CC1 | 24.8
80 | COc1ccc(C2C3=C(CC(C)(C)CC3=O)OC(N)=C2[N+](=O)[O-])cc1 (centres unmarked) | 8.74
81 | CCCCOC(=O)NS(=O)(=O)c1sc(CC(C)C)cc1-c1ccc(Cn2c(CC)nc3c(C)cc(C)nc32)cc1 | 5.9
82 | C/C=C(\C)CN1CCC(Oc2cccc(C(=O)NCc3ccccn3)c2)CC1 | -4.59
83 | C=CCSc1nnc(-c2sc(-c3ccccc3)nc2C)n1C | -33.6
84 | CCN1CCN(CCC(=O)Nc2ccc(C)cc2)CC1.Cl | -8.34
85 | O=C(NCC(=O)N1CCN(C(=O)c2ccco2)CC1)c1ccc(Cl)cc1 | -34.1
86 | COc1cccc(OC)c1C(=O)N1CCN(c2ccccn2)CC1 | 11
87 | O=C(CCn1c(=O)c2ccccc2n(Cc2ccccc2)c1=O)NCc1ccc2c(c1)OCO2 | -4.33
88 | CCNC(=O)/C(C#N)=C/c1c(N2CCOCC2)nc2ccccn2c1=O | -4.68
89 | O=C(Nc1cccc(C(F)(F)F)c1)C(SCCO)c1ccccc1 (centres unmarked) | -4.8
